Data as given in PubChem BioAssay (NCI).
Several values for one entry are separate records, joined by “and”; a condition that tells them apart may be missing. Equal values may be shown once. This is part of a sample that, as a whole, favours compounds with a hit. Of some 83,000 tested, about 20% had one in any assay.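 Plates (96-well) were seeded with cells, treated with compound at one concentration, and incubated for 48 hours before percent growth was determined.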 Activity calls are given as the source filed them. The calls were made as follows: active = growth percent below 10; inactive = the rest.

How the values were obtained:
Assay in all cases: NCI-60 one-dose screen, 48 h (100 = growth as untreated, 0 = no growth, -100 = all killed)
Details in all cases: 10 µM unless noted
[1] = system: SK-MEL-2 melanoma
[2] = system: EKVX NSCLC
[3] = system: SN12C renal
[4] = system: UO-31 renal
[5] = system: TK-10 renal
[6] = system: ACHN renal
[7] = system: CAKI-1 renal
[8] = system: A498 renal
[9] = system: CCRF-CEM leukemia
[10] = system: SR leukemia
[11] = system: RPMI-8226 leukemia
[12] = system: OVCAR-8 ovarian
[13] = system: OVCAR-5 ovarian
[14] = system: OVCAR-4 ovarian
[15] = system: SK-OV-3 ovarian
[16] = system: IGROV1 ovarian
[17] = system: HS 578T breast
[18] = system: NCI/ADR-RES ovarian
[19] = system: MOLT-4 leukemia
[20] = system: OVCAR-3 ovarian

| Compound | growth [1] | growth [2] | growth [3] | growth [4] | growth [5] | growth [6] | growth [7] | growth [8] | growth [9] | growth [10] | growth [11] | growth [12] | growth [13] | growth [14] | growth [15] | growth [16] | growth [17] | growth [18] | growth [19] | growth [20] |
| --- | --- | --- | --- | --- | --- | --- | --- | --- | --- | --- | --- | --- | --- | --- | --- | --- | --- | --- | --- | --- |
| N#C/C(=C\c1cccc2c1OCO2)C(=O)Nc1sc2c(c1C#N)CCCC2 | 106% (inactive) | 87.8% (inactive) | 98.3% (inactive) | 82.6% (inactive) | 120% (inactive) | 109% (inactive) | 86.1% (inactive) | 98.6% (inactive) | 108% (inactive) | 90.3% (inactive) | 101% (inactive) | 105% (inactive) | 101% (inactive) | 108% (inactive) | 98.5% (inactive) | 100% (inactive) | 102% (inactive) | 106% (inactive) |  |  |
| COc1cc(C(=O)c2cc(C(C)=O)c3cccc(C)n23)cc(OC)c1OC | -11.8% (active) | 53.6% (inactive) | 45.3% (inactive) | 45.2% (inactive) | 78.6% (inactive) | 51.4% (inactive) | 33.5% (inactive) | 21.9% (inactive) | 44.1% (inactive) | 17% (inactive) | 51.2% (inactive) | 50.8% (inactive) | 65.8% (inactive) | 74.1% (inactive) | 46.6% (inactive) | 43.9% (inactive) | 44.2% (inactive) | 22.1% (inactive) | 38.6% (inactive) |  |
| O=C(/C=C/c1cccc(F)c1)c1cccc(OCCCOc2cccc(C(=O)/C=C/c3cccc(F)c3)c2)c1 | 97.3% (inactive) | 47.2% (inactive) | 82% (inactive) | 37.6% (inactive) | 114% (inactive) | 89.4% (inactive) | 90.4% (inactive) | 90.8% (inactive) | 36.8% (inactive) | 6.17% (active) | -15.7% (active) | 67.6% (inactive) | 77.8% (inactive) | 75.3% (inactive) | 124% (inactive) | 36.9% (inactive) | 93.8% (inactive) | 90.1% (inactive) | 56.3% (inactive) |  |
| C/C=C/CC(C)C(O)[C@H](NC(=O)[C@@H]1CCCN1C(=O)[C@](C)(CC)NC(=O)CCCCCCCCC)C(=O)N[C@@](C)(CC)C(=O)N[C@@H](CCC(N)=O)C(=O)N[C@H](CCC(N)=O)C(=O)NC(C)(C)C(=O)NC(C)(C)C(=O)N[C@@H](CCC(N)=O)C(=O)N[C@H](CC(C)C)C(=O)N[C@H](CO)CC(C)C (stereo not given in full) | 108% (inactive) and -50% (active) | 55.1% (inactive) and -69.6% (active) | 28.8% (inactive) and -51.5% (active) | 55.2% (inactive) and -79.7% (active) | 107% (inactive) and -11.3% (active) | 76.8% (inactive) and -79.3% (active) | 42% (inactive) and -69.1% (active) | 12.7% (inactive) and -50.9% (active) | 60.2% (inactive) and -40% (active) | 12.6% (inactive) and 1.7% (active) | 50.5% (inactive) and -38.3% (active) | 42.1% (inactive) and -54.9% (active) | 71% (inactive) and -92% (active) | 86.8% (inactive) and 43.1% (inactive) | 107% (inactive) and 19.3% (inactive) | 52.1% (inactive) and -14.1% (active) | 6.26% (active) and -64.4% (active) | 71.4% (inactive) and -70.3% (active) |  | 7.49% (active) |
| Cc1cc2nc(C(Cl)Cl)nc(-c3ccc(S(=O)(=O)N(C)C)cc3)n2n1 | 93% (inactive) | 48.7% (inactive) | 55% (inactive) | 65.7% (inactive) | 85% (inactive) | 25.2% (inactive) | 45% (inactive) | 90.9% (inactive) | 40.8% (inactive) | 11.8% (inactive) | 55.3% (inactive) | 33.9% (inactive) | 67.3% (inactive) | 57.2% (inactive) | 50.5% (inactive) | 23.1% (inactive) | 72.7% (inactive) | 26.3% (inactive) | 28.4% (inactive) |  |
| C=C(C)[C@@H]1CC[C@]2(C(=O)O)CC[C@]3(C)[C@H](CC[C@@H]4[C@@]5(C)C/C(=C/c6ccccn6)C(=O)C(C)(C)[C@@H]5CC[C@]43C)[C@@H]12 | 68.5% (inactive) | 33.3% (inactive) | 41.1% (inactive) | 35.8% (inactive) | 60.8% (inactive) | 35.9% (inactive) | 26.8% (inactive) | 61.7% (inactive) | 21.8% (inactive) | 29.1% (inactive) | 13% (inactive) | 32% (inactive) | 82.4% (inactive) | 36.2% (inactive) | 70.4% (inactive) | 51.6% (inactive) | 63.6% (inactive) | 37.4% (inactive) |  | 40.8% (inactive) |
| N#CC1=C2NCCCNc3oc(nc3C#N)Cc3ccccc3CC(=N1)O2 | 93.9% (inactive) | 99.5% (inactive) | 105% (inactive) | 72.9% (inactive) | 106% (inactive) | 87.4% (inactive) | 77.3% (inactive) | 95.5% (inactive) | 30.4% (inactive) | 36.6% (inactive) | 19.9% (inactive) | 97.4% (inactive) | 102% (inactive) | 94.5% (inactive) | 102% (inactive) | 93.4% (inactive) | 92.4% (inactive) | 97.8% (inactive) |  |  |
| CC(=O)N(O)CCCCCNC(=O)CCC(=O)N(O)CCCCCNC(=O)CCC(=O)N(O)CCCCCN(CCCCCCCCCC[P+](c1ccccc1)(c1ccccc1)c1ccccc1)CCCCCCCCCC[P+](c1ccccc1)(c1ccccc1)c1ccccc1 | -46.7% (active) | 5.96% (active) | 1.45% (active) | 52.3% (inactive) | 26.5% (inactive) | 29.7% (inactive) | 29.3% (inactive) | -3.27% (active) | 5.87% (active) | 1.64% (active) | -13.9% (active) | 10.5% (inactive) | 16.2% (inactive) | 5.75% (active) | -10% (active) | -63.9% (active) | 16.3% (inactive) | 73.5% (inactive) | 8.41% (active) |  |
